# Screens: PubChem BioAssay, several laboratories
# Compounds with a hit are over-represented: about 3% of the library has one in this group of screens.
# FadD28 binding = M. tuberculosis FadD28 bisubstrate binding inhibition; FadD28 bisubstrate probe binding, fluorescence polarization; inhibition, % at 12.5 µM; hit rate 0.22% among 360,000; AID 588549; in the data active means inhibition above about 8.5%, passing the limit was not always enough
# Mtb BioA inh = blocks M. tuberculosis BioA enzyme activity. hit rate 0.096% among 360,000. inhibition, % at 9.99 µM. purified M. tuberculosis BioA enzyme, plate reader. AID 602481; in the data active means inhibition above about 40%
# GDH-TPI inh = counter-screen for M. tuberculosis FBA inhibitors: GDH-TPI coupled enzymes | inhibition, % at 4.8 µM | GDH-TPI coupled enzyme counterscreen, NADH absorbance | hit rate 1.2% among 360,000; in the data active means inhibition above about 30%;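 further: 0% = DMSO wells and 100% = wells lacking the enzyme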
# Mtb FBA inh = inhibits M. tuberculosis FBA enzyme; P9WQA3; purified M. tuberculosis FBA, fluorescence read-out; inhibition, % at 1 µM; hit rate 2.3% among 360,000; AID 588726; in the data active means inhibition above about 27%;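 further: 0% = vehicle and 100% = reference inhibitor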
# Target sequence (P9WQA3 whole entry, looked up): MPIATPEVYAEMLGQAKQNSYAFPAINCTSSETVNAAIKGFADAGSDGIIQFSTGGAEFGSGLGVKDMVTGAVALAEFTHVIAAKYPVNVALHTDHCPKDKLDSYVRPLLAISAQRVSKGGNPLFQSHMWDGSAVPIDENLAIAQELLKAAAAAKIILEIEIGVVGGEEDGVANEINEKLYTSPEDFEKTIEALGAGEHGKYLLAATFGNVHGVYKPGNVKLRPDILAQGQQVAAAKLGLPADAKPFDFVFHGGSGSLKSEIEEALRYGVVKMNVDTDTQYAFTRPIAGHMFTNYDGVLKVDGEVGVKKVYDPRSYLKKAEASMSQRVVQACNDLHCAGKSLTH
# Rv3671c protease = inhibitors of M. tuberculosis serine protease Rv3671c; inhibition, % at 5.96 µM; hit rate 0.048% among 320,000; AID 2606; in the data active means inhibition above about 38%;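 further: extracellular domain of Rv3671c used as enzyme; 0% = enzyme with DMSO and 100% = no enzyme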
# Numbers without * were called inactive; . = no result given; + = active, no number.
SMILES,FadD28 binding,Mtb BioA inh,GDH-TPI inh,Mtb FBA inh,Rv3671c protease
COc1ccc(/C(N)=N/OC(=O)/C=C/c2ccccc2)cc1,-3,-2,3,1,-5
CC1(C)CC(=O)C2=C(C1)Nc1[nH]c(=S)[nH]c(=O)c1C2c1ccccc1 (stereo unspecified),-1,-4,7,4,2
C/C(=N\NC(=O)c1ccc(NS(=O)(=O)c2cccs2)cc1)c1ccc(O)cc1O,1,-1,68*,1,30
O=C(O)c1cc2c(s1)-c1ccccc1OC2,-1,-1,23,+,8
CCCC(O)C#Cc1cnc2c(c1)C(=O)N([C@H](C)CO)C[C@H](C)[C@H](CN(C)C(=O)Nc1ccc3c(c1)OCO3)O2 (stereo partly specified),.,-4,.,.,.
Cc1cc(C(=O)N/N=C/c2ccc(O)c([N+](=O)[O-])c2)n[nH]1,-1,.,43*,-9,-10
Cc1ccc(S(=O)(=O)Nc2ccc3c(c2)C(=O)N([C@H](C)CO)C[C@@H](C)[C@H](CN(C)C(=O)NC2CCCCC2)OCCCC[C@H](C)O3)cc1,.,0,.,.,.
CCN(CC)C(=O)c1ccc2nc3ccccc3nc2c1,0,.,11,-2,0
O=C(NCC[C@H]1CC[C@@H](NC(=O)C2CC2)[C@@H](CO)O1)c1cc(Cl)cc(Cl)c1,.,0,.,.,.
COc1ccc(C=NNC(=O)c2ccccc2NS(=O)(=O)c2cccs2)cc1O,-3,-1,26,4,1
COc1ccc(NC(=O)N(C)C[C@@H]2OCc3ccccc3-c3ccccc3C(=O)N([C@@H](C)CO)C[C@@H]2C)c(OC)c1,.,-1,.,.,.
NC(=O)CN1C(=O)C(O)(CC(=O)/C=C\C=C\c2ccccc2)c2ccccc21 (stereo unspecified),0,.,34*,0,-15
Cc1cc(=O)c2c(N(C)C)cccc2[nH]1,-1,0,15,+,.
N#CC1(NC(=O)COC(=O)C2=COCCO2)CCCCC1,18*,2,5,0,-6
CN(C)Cc1c(O)ccc2cc(-c3nc4ccccc4n3C)c(=O)oc12,-2,3,-7,+,-7
COc1ccc(Nc2c(-c3ccco3)nc3ccc(C)cn23)cc1,-2,-2,22,18,5
CC1(C)CC(=O)C2=C(C1)c1c(ccc3ccccc13)NC2c1ccc(OCC(=O)O)cc1 (stereo unspecified),1,0,18,+,-10
O=C(C[C@H]1CC[C@H]2[C@@H](COC[C@H](O)CN2S(=O)(=O)c2ccc(Cl)cc2)O1)N[C@H]1CCN(Cc2ccccc2)C1,.,-1,.,.,.
O=C(C[C@H]1CC[C@@H](NC(=O)C2CC2)[C@H](CO)O1)NCCCN1CCOCC1,.,0,.,.,.
CCOC(=O)c1sc(NC(=O)CSc2ncn[nH]2)c(C#N)c1C,-2,-1,31*,-1,-11
O=C(CCCSc1nc(-c2ccco2)cc(C(F)(F)F)n1)NCC1CCCO1 (stereo unspecified),-1,.,33*,0,5
COc1ccc(CCCNC(=O)C2(C)Cc3c(-c4ccc5c(c4)OCO5)ccnc3O2)cc1 (stereo unspecified),0,-1,4,20,.
Cc1ccc(/C=C(\C#N)C(=O)Nc2c(C)cccc2C)s1,-1,.,45*,3,-15
Cc1cccc(C(=O)OCC(=O)c2csc(N3CCCCC3)n2)c1[N+](=O)[O-],3,1,36*,1,-8
N#Cc1c(N)nc2c(c1-c1ccc3c(c1)OCO3)CCc1ccccc1-2,-1,0,0,31*,2
SMILES,FadD28 binding,Mtb BioA inh,GDH-TPI inh,Mtb FBA inh,Rv3671c protease
COc1ccccc1NC(=O)N[C@@H]1CC[C@H](CCNS(=O)(=O)c2ccc(Cl)cc2)O[C@@H]1CO,.,4,.,.,.
C=CCn1c(N)c(C(=O)OC(C)(C)C)c2nc3ccccc3nc21,-7,2,22,+,.
C[C@@H]1CN([C@H](C)CO)C(=O)c2cc(-c3ccc(C#N)cc3)cnc2O[C@@H]1CN(C)C(=O)c1ccccc1,.,-3,.,.,.
COc1ccc(N=Cc2ccc(N(CCC#N)CCC#N)cc2)cc1,1,.,49*,-3,.
COCC(=O)N(C[C@@H]1[C@@H](c2ccccc2)[C@@H](CO)N1C(=O)NC(C)C)C(C)C,.,4,.,.,.
COc1cccc2[nH]c3c(N4CCC5(CC4)OCCO5)ncnc3c12,-2,.,12,149*,-4
COCCCNC(=O)C1CCN(S(=O)(=O)c2c(C)noc2/C=C\c2ccc(OC)cc2)CC1,-1,0,39*,-1,-8
CS(=O)(=O)c1ccc2sc(NC(=O)c3cc4ccccc4o3)nc2c1,-3,-1,72*,5,-11
Cc1ccc2c(c1)C(O)(CC(=O)/C=C/C=C/c1ccccc1)C(=O)N2 (stereo unspecified),-1,1,38*,-5,3
CCc1n[nH]c(=S)n1/N=C/c1ccc(N(CC)CC)cc1,2,-3,48*,-5,6
COc1ccc(-n2nnnc2SCC(=O)c2ccc(O)c(O)c2)cc1,12*,-1,8,0,4
COc1ccc2cc(/C=C/C(=O)N3CCN(CC(=O)N4CCCCCC4)CC3)ccc2c1,0,2,14,30*,0
C[C@@H]1CCCCO[C@H](CN(C)C(=O)c2ccncc2)[C@@H](C)CN([C@@H](C)CO)C(=O)c2cc(NC(=O)C3CCCCC3)ccc2O1,.,-1,.,.,.
CC(=O)c1ccc(NC(=O)/C(=C\c2cccs2)NC(=O)c2ccco2)cc1,-2,.,33*,-5,-4
